Hits are enriched below; roughly 3.6% of the tested compounds scored in any of these assays.
PHOSPHO1 inh – PHOSPHO1 (human) inhibition; actives 1.1% (n = 290,000); AID 1565; Q8TCT1; inhibition, % at 13.3 µM; recombinant PHOSPHO1, absorbance phosphatase assay; in the data active means inhibition above about 60%
Target sequence (Q8TCT1 whole entry, looked up): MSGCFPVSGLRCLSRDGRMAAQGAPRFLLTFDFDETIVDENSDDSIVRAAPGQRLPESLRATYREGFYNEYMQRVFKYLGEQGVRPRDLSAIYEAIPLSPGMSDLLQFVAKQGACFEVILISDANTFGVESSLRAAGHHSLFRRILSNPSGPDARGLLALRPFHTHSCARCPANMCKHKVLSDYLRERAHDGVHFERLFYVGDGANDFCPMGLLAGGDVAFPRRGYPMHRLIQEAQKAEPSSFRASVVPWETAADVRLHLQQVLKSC
Wnt bcat act – activates Wnt/beta-catenin signaling in a reporter cell assay | activator, plate reader | activation, % at 9.35 µM | actives 1.2% (n = 300,000) | AID 743398; in the data active means activation above about 30%, passing the limit was not always enough; inconclusive means no clear call, values can overlap the other calls;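 further: 0% = neutral control wells and 100% = positive control wells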
A3A deaminase – inhibitors of human APOBEC3A DNA deaminase; P31941; recombinant A3A, FAM/TAMRA ssDNA deamination fluorescence; inhibition, % at 20 µM; actives 0.41% (n = 330,000); AID 493011;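 active means at least 40% inhibition at 20 µM here, with at most 30% in a related deaminase screen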;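 further: plate controls were A3A with DMSO for no effect and wells lacking A3A enzyme for full effect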
Target sequence (P31941 whole entry, looked up): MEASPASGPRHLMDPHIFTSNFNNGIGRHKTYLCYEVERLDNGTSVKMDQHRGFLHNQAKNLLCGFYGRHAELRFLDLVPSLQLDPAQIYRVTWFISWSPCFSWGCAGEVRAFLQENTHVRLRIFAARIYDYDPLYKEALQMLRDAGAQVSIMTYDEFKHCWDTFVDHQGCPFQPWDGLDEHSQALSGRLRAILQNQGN
A3G deaminase – APOBEC3G (human) deaminase inhibition | Q9HC16 | recombinant A3G, ssDNA deamination FAM/TAMRA fluorescence | inhibition, % at 20 µM | actives 0.28% (n = 330,000);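 active means inhibition of at least 40% at 20 µM, with no more than 30% in the related APOBEC3A deaminase screen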;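 further: plate controls were DMSO wells with A3G for no effect and wells lacking A3G enzyme for full effect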
esBAF inh – SWI/SNF esBAF complex inhibition. mouse ES cells, Bmi1-luciferase knock-in reporter, 24 h; 100% = twice the neutral-well signal. reporter increase, % at 12.5 µM. actives 2% (n = 350,000); in the data active means activation above about 40%; inconclusive means no clear call, values can overlap the other calls;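 further: 0% = median of the plate's neutral control wells and 100% = double that signal; a rise in the Bmi1 reporter signal indicates esBAF inhibition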
MITF TRPM1 HTS – increases MITF-driven TRPM1 promoter luciferase signal | AID 588334 | activation, % at 12.5 µM | SK-MEL-5 TRPM1-promoter luciferase, 24 h; % of positive control, neutral wells = 0 | actives 0.75% (n = 300,000);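 active means mean activation of at least 80% with every replicate also reaching 80%; inconclusive means mean reaches 80% but some replicate falls short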;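 further: 0% = neutral control wells and 100% = parthenolide positive control wells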
Active calls of the source: *; ? = inconclusive; nt = no result given.

SMILES	PHOSPHO1 inh	Wnt bcat act	A3A deaminase	A3G deaminase	esBAF inh	MITF TRPM1 HTS
Cc1ccc(C)c(OCc2cc(C(=O)N3CCOCC3)no2)c1	34.4	15.0	-5.5	-5.7	49.7*	73.6
CC(=O)Nc1ccc(NC(=O)c2cccc3ccccc23)cc1	41.1	-0.2	1.0	-8.8	-4.4	13.4
Nc1ccccc1-c1nc2ccccc2[nH]1	0.1	55.0*	-4.6	-5.8	35.4	37.8
OC1c2cc(Br)ccc2N=C2CCCCCN21 (stereo not given)	nt	-3.1	nt	nt	44.1*	nt
O=c1c2ccccc2nnn1COc1cccc(Cl)c1	-6.7	7.3	-2.8	-10.6	59.5*	43.9
COc1cc(O)cc(/C=C/c2ccccc2)c1	nt	-3.5	nt	nt	50.8*	78.6
CO[C@@H]1CN(C)C(=O)c2ccc(NS(=O)(=O)c3cn(C)cn3)cc2OC[C@H](C)N(C)C[C@H]1C	nt	nt	nt	nt	-3.3	nt
CCOC(=O)C1(Cc2cccc(Cl)c2)CCCN(C(=O)c2cc(C)on2)C1 (stereo not given)	17.8	12.5	0.6	-3.7	52.9*	23.2
COc1ccc(C)cc1-n1nc2ccccc2n1	29.9	-0.7	2.3	-0.8	6.1	2.2
Cc1cccc(NCc2ccc(O)c3ncccc23)c1C	48.8	0.1	-4.8	0.6	nt	-34.8
C[C@@H]1CCCCO[C@H](CN(C)S(=O)(=O)c2cn(C)cn2)[C@@H](C)CN([C@@H](C)CO)C(=O)c2cc(NC(=O)NC3CCCCC3)ccc2O1	nt	nt	nt	nt	-0.8	nt
COc1cccc(/C=N/Nc2ccc(C(=O)O)cc2)c1O	-3.7	-22.9	-1.7	-6.0	nt	-104.4
C[C@H](CO)N1C[C@H](C)[C@H](CN(C)C(=O)CC2CC2)Oc2cc(C#CC3CC3)ccc2S1(=O)=O	nt	nt	nt	nt	1.3	nt
Nc1ccc(Oc2ccc3nc(-c4ccccc4)c(-c4ccccc4)nc3c2)cc1	15.0	nt	4.0	-3.8	36.0	13.5
CCCC(=O)N1CCN(c2nc3ccc(Cl)cc3s2)CC1	21.8	2.4	3.3	1.1	52.0*	76.9
Cc1cc(C(=O)NC(=S)Nc2cccc(NC(=O)C(C)C)c2)ccc1[N+](=O)[O-]	-7.9	10.5	-3.1	-2.1	49.4*	22.8
CO[C@H]1CN(C)C(=O)c2cc(NC(=O)c3ccccc3)ccc2OC[C@H](C)N(C(=O)C2CC2)C[C@H]1C	nt	nt	nt	nt	-1.3	nt
CCn1nc(C(=O)OCC(=O)Nc2nc(-c3ccc(OC)cc3)cs2)c2ccccc2c1=O	-6.6	nt	4.7	0.9	56.8*	68.2
CCC(=O)Nc1cccc(NC(=S)NC(=O)c2cccs2)c1	-10.9	nt	-0.2	-4.6	nt	86.0*
O=C(COc1cccnc1[N+](=O)[O-])Nc1cc(Cl)ccc1Cl	nt	-2.3	-0.6	-5.7	48.1*	67.5
Cc1cc(=O)n2nc(N3CCC(C(=O)N4CCN(c5ccccc5)CC4)CC3)sc2n1	49.6	-0.1	-6.8	-5.1	-2.9	-8.2
Cc1noc(C)c1NC(=O)Nc1ccc2c(c1)C(=O)N([C@H](C)CO)C[C@H](C)[C@@H](CN(C)S(=O)(=O)c1c(C)noc1C)OCCCC[C@H](C)O2	nt	nt	nt	nt	1.7	nt
CC[n+]1c(/C=C/Nc2ccccc2)oc2ccccc21	101.4*	4.7	5.1	0.7	0.6	5.1
Cc1cccc(NC(=O)CCNC(=O)c2ccc(Br)cc2)c1	28.0	10.5	-2.0	-7.3	54.1*	64.2
COc1ccc2c(c1)-c1nc(NC(=O)c3cccs3)sc1CC2	9.7	nt	-0.7	-3.9	nt	19.6
SMILES	PHOSPHO1 inh	Wnt bcat act	A3A deaminase	A3G deaminase	esBAF inh	MITF TRPM1 HTS
COC(=O)c1ccc(CSc2nnc(NC(=O)C3CC(=O)N(Cc4ccc(C)cc4)C3)s2)cc1 (stereo not given)	0.3	-2.5	3.1	-1.8	-4.3	-18.7
Cc1cc(C)cc(NC(=O)Nc2ccc(N3CCCCC3)cc2)c1	53.3	38.9*	0.6	-4.6	nt	nt
C[N+]1(CCOc2ccc([N+](=O)[O-])cc2)CCOCC1	96.8*	-0.3	77.2	35.7	0.9	7.2
CC(=O)Nc1n[nH]c(=S)s1	nt	-0.7	nt	nt	nt	12.6
O=C(Nc1ccc(N2CCCC2)c(Cl)c1)c1ccc(Br)o1	13.5	nt	-0.1	6.6	76.2*	76.3
CCCC(=O)Nc1ccc2c(c1)C(=O)N(C)[C@H]1CC[C@@H](CC(=O)N3CCCCC3)O[C@@H]1CO2	nt	nt	nt	nt	-5.6	nt
COc1ccc2c(c1)-c1nc(NC(=O)c3ccco3)sc1CC2	9.5	63.5*	-2.9	-3.8	nt	85.1*
Cc1ccnc(NC(=O)c2ccc([N+](=O)[O-])s2)c1	-19.5	42.1*	-0.7	-5.0	28.8	-26.9
O/N=C(/CCc1ccccc1)c1ccc2c(c1)OCCO2	33.5	8.7	-2.3	-4.9	45.8*	92.3*
COc1ccccc1NC(=O)COc1ccccc1C(=O)c1cnn(-c2ccccc2)c1	4.9	49.9*	-4.1	-8.3	nt	79.9
O=C(C[C@H]1C=C[C@H](NC(=O)C2CC2)[C@H](CO)O1)NC1CCC1	nt	nt	nt	nt	0.7	nt
O=C(Nc1ccc2c(c1)CCC2)c1ccc(Cl)nc1	51.9	10.6	0.9	-4.6	81.6*	19.7
O=C(Nc1nc2cc3c(cc2s1)OCO3)C1CC1	51.2	0.1	-4.5	-3.1	nt	64.3
COc1ccc(NC(=O)Nc2cccc3c2O[C@@H](CN(C)Cc2ccc(C(=O)O)cc2)[C@@H](C)CN([C@H](C)CO)C3=O)cc1	nt	nt	nt	nt	0.9	nt
O=C(Nc1ccc(CN2CCOCC2)cc1)c1ccc(Cl)cc1	4.2	11.6	-6.0	-3.2	44.4*	47.0
CC(=O)c1ccc(-c2ccc(C(=O)NCC(c3ccco3)N(C)C)o2)cc1 (stereo not given)	nt	0.8	-0.7	-7.5	80.4*	23.9
Nc1nnc(SCC(=O)c2cccc([N+](=O)[O-])c2)s1	-16.9	-0.7	3.5	-9.7	nt	7.0
C[C@@H]1CN([C@H](C)CO)C(=O)c2c(c3ccccc3n2C)-c2ccccc2CO[C@H]1CN(C)C(=O)Nc1ccc2c(c1)OCO2	nt	nt	nt	nt	80.8*	nt
O=C([C@H]1[C@H](CO)[C@H]2Cn3c(cccc3=O)[C@@H]1N2S(=O)(=O)c1ccccc1F)N1CCOCC1	nt	nt	nt	nt	-1.0	nt
CCn1c(SCc2nc3ccccc3[nH]2)nnc1-c1cccnc1	3.0	-13.1	-2.2	-2.4	-1.6	-13.0
CN1CCN(C(=O)C[C@H]2C[C@H]3c4cc(NC(=O)Nc5ccc(C(F)(F)F)cc5)ccc4O[C@H]3[C@@H](CO)O2)CC1	nt	nt	nt	nt	-2.3	nt
CCN(CC)S(=O)(=O)c1cc(NC(=S)NC(=O)C2CCCC2)ccc1C	nt	1.4	-4.0	-6.3	-15.2	-6.5
COc1cc(/C=N/Nc2ccccn2)ccc1OCC(C)C	-7.9	7.4	-7.4	-8.8	?	89.7*
CCCCn1nc2cc(C(=O)NCCc3cccs3)ccc2c1OCC	17.6	3.3	-4.0	-11.1	41.4*	33.6
O=c1c2ccccc2oc2ccc(Oc3ccccc3)cc12	4.0	53.7*	0.2	4.3	31.0	?
C[C@H](NC(=O)C[C@@H]1CC[C@@H](NC(=O)Nc2ccc3c(c2)OCO3)[C@@H](CO)O1)c1ccccc1	nt	nt	nt	nt	-3.2	nt

High-throughput results from PubChem BioAssay.
